Only some compounds are listed: those with a hit (about 3.4% of all), similar ones and a draw of the others.
TEAD-YAP block – TEAD-YAP interaction inhibition, primary screen, TEAD-YAP interaction inhibitor project, luminescence, HEK-TIYL cells. TEAD-Gal4/YAP UAS-luciferase luminescence. inhibition, % at 9.12 µM. 640,000 tested, 1.4% active; in the data active means inhibition above about 32%;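 further: 0% = median of test compound wells and 100% = reference inhibitor wells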
GPR151 ag – activators of human GPR151, primary screen, cell-based, PathHunter beta-arrestin, luminescence; PathHunter beta-arrestin GPR151 cells; activation, % at 11.2 µM; 650,000 tested, 1% active; AID 1508602, 2020; in the data active means activation above about 4.9%;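 further: 0% = median of compound wells and 100% = cells with positive control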
FBW7 act – FBW7 E3 ligase activators, primary screen, biochemical, AlphaScreen, human; F-box/WD repeat-containing protein 7 (Homo sapiens), Q969H0; AlphaScreen FBW7–phospho-cyclin E peptide binding, activator screen; normalized activity (activation), % at 26.1 µM; 650,000 tested, 0.13% active; AID 1259310, 2017; in the data active means normalized activity above about 1.9%;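 further: purified mutant Fbw7 with reduced substrate affinity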
MITF inh – MITF inhibitors, primary screen, biochemical, AlphaScreen, human | Microphthalmia-associated transcription factor (Homo sapiens), O75030 | AlphaScreen MITF homodimerization, bead proximity signal | inhibition, % at 2.6 µM | 650,000 tested, 0.91% active | AID 1259374, 2018; in the data active means inhibition above about 50%;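 further: 0% = vehicle wells with protein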
Target sequence (O75030 whole entry, looked up): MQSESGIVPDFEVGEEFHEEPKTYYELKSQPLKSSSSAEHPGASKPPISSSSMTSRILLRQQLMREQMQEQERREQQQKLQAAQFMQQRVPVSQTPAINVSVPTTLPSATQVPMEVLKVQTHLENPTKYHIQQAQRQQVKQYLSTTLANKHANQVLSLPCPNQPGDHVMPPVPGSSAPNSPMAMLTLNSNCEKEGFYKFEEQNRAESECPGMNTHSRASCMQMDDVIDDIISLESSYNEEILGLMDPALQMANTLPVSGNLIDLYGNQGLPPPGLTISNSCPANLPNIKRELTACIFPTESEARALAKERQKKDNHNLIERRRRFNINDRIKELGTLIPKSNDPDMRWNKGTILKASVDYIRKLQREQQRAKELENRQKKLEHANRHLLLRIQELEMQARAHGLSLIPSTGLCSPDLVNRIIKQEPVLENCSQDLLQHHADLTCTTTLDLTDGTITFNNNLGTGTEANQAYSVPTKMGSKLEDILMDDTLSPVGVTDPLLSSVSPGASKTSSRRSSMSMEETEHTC
MITF inh conf – MITF inhibitors, retest of hits, confirmation, biochemical, AlphaScreen, triplicate; shares compounds with MITF inh; AlphaScreen MITF homodimerization, biotin/His-MITF beads; inhibition, % at 2.6 µM; 4,700 tested, 16% active; AID 1259372, 2018;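 active means inhibition above a cutoff derived from the DMSO control wells, cut at about 28% in these data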;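 further: 0% = MITF dimer wells with DMSO only; inhibitors lower the bead chemiluminescence by keeping MITF from dimerizing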
AlphaScreen DR – AlphaScreen optical interference compounds, dose response, counter-screen, biochemical, HTS; 480 tested, 6% active; IC50, µM; shares compounds with MITF inh; AlphaScreen optical interference counterscreen, cell-free; call rule not given here
AS interf ctr – AlphaScreen optical interference compounds, counter-screen for MITF inhibitor project, biochemical, triplicate | shares compounds with MITF inh | LysRS AlphaScreen counterscreen, signal interference | inhibition, % at 2.6 µM | 4,700 tested, 7.6% active | AID 1259376, 2018;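 active means inhibition above a cutoff derived from the DMSO control wells, cut at about 30% in these data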
An asterisk follows results filed as active; · = not tested or not shown.

SMILES	TEAD-YAP block	GPR151 ag	FBW7 act	MITF inh	MITF inh conf	AS interf ctr	others
CC(C)c1ccc(C(C)C)c(SCCc2ccccn2)c1	8.0	0.3	-0.3	53.2*	-3.3	10.9
CC1=C(C(=O)Nc2ccc(C)cc2C)C(c2cccc(Cl)c2)NC(=S)N1 (stereo unspecified)	-1.9	0.5	0.0	72.5*	3.8	21.3
COc1ccc(CN2CCN(C(=O)c3ccncc3)CC2)cc1OC	2.8	-0.3	-0.2	69.5*	-9.2	-3.3
O=C1N[C@@H](CSCc2ccccc2)C(=O)N2CCN(C(=O)NC3CCCCC3)C[C@H]12	9.2	4.0	-0.3	64.9*	71.9*	-3.6	AlphaScreen DR=>6.48
COc1cc(CN2CCN(Cc3ccc(SC)cc3)CC2)cc2c1OCO2	9.6	-0.3	-0.2	64.7*	12.4	7.3
c1nc(NCC2CCCO2)c2c3c(sc2n1)CCCC3 (stereo unspecified)	-2.1	1.2	0.1	-1.3	·	·
O=C(N/N=C/c1ccc(Oc2ccc([N+](=O)[O-])cn2)cc1)c1ccc([N+](=O)[O-])cc1	-4.7	0.7	0.1	8.0	·	·
CN(CC(=O)NC1CCCc2ccccc21)S(=O)(=O)c1cnc[nH]1 (stereo unspecified)	-1.2	-0.8	0.2	9.8	·	·
O=C(N/N=C/c1cc(I)ccc1O)c1cc(-c2ccccc2)n[nH]1	12.2	0.9	-0.4	4.6	·	·
O=S(=O)(N=S(=O)(/C=C/c1ccccc1)c1ccccc1)c1ccccc1 (stereo unspecified)	34.9*	0.0	0.2	84.3*	28.4*	8.8	AlphaScreen DR=>5.36
Cc1ccc(NC(=O)C(=O)N/N=C/c2ccc(C(=O)O)cc2)cc1C	-5.3	-0.1	-0.1	-7.8	·	·
COc1ccc(/C=C/C(=O)Nc2ccccc2C)cc1OC	5.5	0.7	-0.2	11.0	·	·
O=C(CC(NCc1ccccn1)C(=O)O)Nc1ccccc1Cl (stereo unspecified)	-2.2	-0.1	-0.2	103.8*	88.8*	100.3*
CCc1ccc(NC(=O)C2CC=CCC2C(=O)O)cc1 (stereo unspecified)	6.0	-0.1	0.8	83.3*	7.0	8.1
COc1cccc(OC)c1C(=O)Nc1ccc(I)cc1Cl	-6.3	-0.7	-0.1	-25.5	·	·
O=C(NC1CCCCC1)c1nn2c(c1Br)NC(c1cccs1)CC2C(F)(F)F (stereo unspecified)	-0.6	1.1	0.1	59.9*	-8.7	-8.8
CCOC(=O)c1c(NC(=S)NC(=O)c2cccs2)sc(C)c1C	2.2	1.8	0.0	3.8	·	·
Cc1ccc(OCCN2CCNCC2)c(Br)c1	0.5	-0.6	-0.2	46.5	·	·
COc1cccc(C(=O)COC(=O)CCCC(=O)Nc2ccc([N+](=O)[O-])cc2)c1	8.2	2.2	-0.1	62.1*	11.0	13.7
CCOc1ccc(N=c2sc(C3=c4ccccc4=NC3=O)c(O)n2-c2ccc(OCC)cc2)cc1	0.5	2.9	-0.1	112.7*	10.1	17.9
CN(C)CCN1CCN(c2nccnc2-c2ccc(F)c(Cl)c2)CC1	4.4	-1.3	-0.3	-11.9	·	·
CCCNC(=O)Nc1ccc(Cl)c(C(=O)O)c1	2.0	0.5	0.1	64.3*	-16.1	-8.3
FC(F)(F)c1ccccc1CN1CCN(Cc2ccccc2Br)CC1	8.3	-1.8	0.0	62.0*	4.6	26.2
O=C(NC1CCCCC1)N1CCN2C(=O)[C@@H]3CSCN3C(=O)[C@H]2C1	14.0	-0.9	0.1	76.2*	60.3*	-1.9	AlphaScreen DR=>6.48
Cc1[nH][nH]c(=O)c1C(c1ccc([N+](=O)[O-])o1)c1c(C)[nH][nH]c1=O	3.9	0.0	-1.4	58.8*	27.7*	-1.2	AlphaScreen DR=>6.48
SMILES	TEAD-YAP block	GPR151 ag	FBW7 act	MITF inh	MITF inh conf	AS interf ctr	others
Cc1ccc(C(C)C)cc1OCCOCCN1CCNCC1	-7.5	0.4	-0.2	70.6*	11.5	-0.2
O=C(/C=C/c1ccco1)NC(=S)Nc1cc(C(=O)O)ccc1Cl	9.6	-1.1	0.0	63.4*	68.7*	6.8	AlphaScreen DR=>6.48
COc1cc([N+](=O)[O-])ccc1NC(=O)c1ccco1	-6.6	-1.0	0.0	11.8	·	·
COc1ccc(C(=O)Nc2cc(Cl)ccc2O)cc1Cl	3.6	-0.2	0.1	19.3	·	·
c1ccc(CN2CCN(Cc3cccnc3)CC2)nc1	0.0	0.4	-0.2	74.1*	-18.3	-0.7
O=C(NCC1CCCO1)C1CCN(Cc2c[nH]c3ccccc23)CC1 (stereo unspecified)	-6.0	-0.2	-0.2	55.0*	-15.0	-10.1
O=C(O)/C=C/c1ccc([N+](=O)[O-])o1	4.3	-0.5	0.1	60.0*	63.9*	7.0	AlphaScreen DR=>10.6
COc1ccc(/C(C)=N\NC(=O)COc2ccc(C)cc2C)cc1OC	3.5	1.3	0.1	4.3	·	·
Cc1cc(SCC(=O)NCc2ccc(F)cc2)nc(=O)[nH]1	1.9	-0.8	0.2	-7.9	·	·
COc1ccc(CC(=O)NCC2(c3ccccc3)CCCC2)cc1	4.0	-1.6	0.0	18.6	·	·
COc1ccc(C(=O)/C=C/Nc2cccc(C)c2)cc1	-12.4	-3.8	0.0	-6.4	·	·
COc1ccc(N2C(C(C)=O)=NN(c3ccc(Cl)cc3)C2c2ccc(OCc3c(Cl)cccc3Cl)c(OC)c2)cc1 (stereo unspecified)	-0.6	-0.4	0.1	7.3	·	·
OCCOCCN1CCN(Cc2ccc(Br)cc2)CC1	11.1	2.2	0.4	-9.0	·	·
CCOc1ccccc1CN(CCc1ccc2c(c1)OCO2)Cc1cccnc1	-7.0	0.4	0.4	78.1*	4.9	10.9
CC(C)(C)c1ccc(SCCc2ccccn2)cc1	-54.3	-0.5	-0.1	63.2*	2.1	7.1
Cc1cccc(CN2CCN(Cc3ccccn3)CC2)c1	2.6	-1.5	0.0	72.2*	5.5	19.8
CCCNC(=O)C(=O)NCC1CCCN1S(=O)(=O)c1ccc(C)cc1 (stereo unspecified)	9.6	2.5	0.0	3.1	·	·
CCOc1ccc(NC(=O)c2ccc(N3CC4CC(C3)c3cccc(=O)n3C4)c([N+](=O)[O-])c2)cc1 (stereo unspecified)	-1.6	-1.4	0.0	-2.8	·	·
CCN(Cc1ccccc1)C1CCN(Cc2ccccn2)CC1	3.5	-1.2	-0.1	58.6*	-9.9	-0.3
O=C(c1cn(-c2ccccc2)nc1C12CC3CC(CC(C3)C1)C2)N1CCOCC1	-2.6	0.1	0.1	58.9*	3.4	11.1
CCc1nc2ccccc2c(NC(=O)CNC(C)(C)CC(C)(C)C)c1C	1.4	0.5	-0.1	70.0*	13.7	-6.1
Cc1cc(NC(=O)C(C)NCc2ccc(F)cc2)no1 (stereo unspecified)	-42.4	1.0	-0.4	14.3	·	·
CC(C)=CC(=O)Nc1nc(-c2ccc(C)cc2)cs1	-54.6	3.8	0.0	0.1	·	·
